Assay [1] is described as follows: Nuclear factor erythroid 2-related factor 2/antioxidant responsive element (Nrf2/ARE) small molecule agonists: luciferase reporter gene qHTS assay in human keratinocytes (AID 1919969; also: nearly all actives have a fitted effect of over 35% in size; also: potency is read from the fitted curve at half-maximal effect). (In general: In a reporter assay the amount or activity of a reporter protein is the signal.)
Assay [2] addresses Gonadotropin-releasing hormone receptor (Homo sapiens) (UniProt P30968). The assay is described as follows: Human gonadotropin-releasing hormone receptor (GnRHR) small molecule agonists, calcium flux assay in GnRHR-HEK293 cells (AID 1920063). Also: nearly all actives have a fitted effect of over 35% in size. An outline of the steps: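 HEK293 cells stably expressing human GnRHR were dye-loaded for 1 h at 37 C. Compound was added in agonist mode and fluorescence (Ex/Em 480/540) recorded kinetically for 3 min. Fifteen concentrations, triplicates.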
For orientation: Calcium assays in cells follow changes in intracellular calcium, usually with a dye or a luminescent sensor.

Assay [3] addresses KiSS-1 receptor (Homo sapiens) (UniProt Q969F8). The assay is described as follows: Human kisspeptin (KISS1R) small molecule agonists, calcium flux assay in KISS1R-HEK293 cells (AID 1920064; active = well fitted activation curve with a large enough effect in the repeat runs). An outline of the steps: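 HEK293 cells stably expressing human KISS1R were loaded with calcium dye for 1 h at 37 C, then given compound; fluorescence (Ex/Em 480/540) was read kinetically for 3 min. Fifteen concentrations, triplicate.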

Assay [4] is described as follows: G protein-coupled receptor (GPCR) small molecule agonists, calcium flux assay: HEK293 wild type cell line counter screen (AID 1920065). A digest of the protocol: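 Wild-type HEK293 cells plated 18 h, loaded with calcium dye 1 h at 37 C, then compounds added in agonist mode (ATP as positive control). Kinetic fluorescence Ex/Em 480/540 recorded 3 min at 1 sec intervals; 15 concentrations, triplicate.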

Assay [5] can be described thus: p53 small molecule agonists, cell-based qHTS assay with human liver microsomes (AID 1963577).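 Also: p53 response element beta-lactamase reporter cells with liver microsomes plus NADPH.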 A digest of the protocol: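 16 h, 37 C exposure of p53RE-bla cells to compounds with human liver microsomes and NADPH (0.5 mg/mL final each); detection via LiveBLAzer mixture, 2 h dark at room temperature.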
A short description of assay [6]: p53 small molecule agonists, cell-based qHTS assay with rat liver microsomes (AID 1963578). An outline of the steps:
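With rat liver microsomes and NADPH present (0.5 mg/mL final each), p53RE-bla cells are treated with compound for 16 h at 37 C. LiveBLAzer detection mixture is then applied for 2 h at room temperature in the dark.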
A general note: In qHTS, concentration-response curves come from the screen itself.

Assay [7] in a line: p53 small molecule agonists, cell-based qHTS assay with rat liver microsomes: qHTS cell viability counter screen (AID 1963580). Also: nearly all actives have a fitted effect of over 45% in size. An outline of the steps: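 HCT-116 p53RE-bla, 4,000 cells/well, 5 h pre-incubation; cpd + rat liver microsomes 0.5 mg/mL + NADPH 0.5 mg/mL (final); 16 h, 37 C; CellTiter-Glo, 30 min RT; luminescence.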
Assay [8] can be described thus: p53 small molecule agonists, cell-based qHTS assay: qHTS cell viability counter screen (AID 1963581). Also: nearly all actives have a fitted effect of over 45% in size. An outline of the steps: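 p53RE-bla HCT-116 cells, compounds added 5 h after plating and incubated 16 h at 37 C. Cytotoxicity measured in the same wells as intracellular ATP by CellTiter-Glo luminescence after 30 min at room temperature.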
Assay [9] can be described thus: p53 small molecule agonists, cell-based qHTS assay (AID 1963582; active = well fitted activation curve with a large enough effect in the signal ratio in the repeat runs, not every such curve was filed as active; the % refers to the signal ratio). An outline of the steps:
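p53RE-bla reporter cells, compounds added in DMSO after 5 h plating, incubated 16 h at 37 C. Beta-lactamase read via 2 h room-temperature LiveBLAzer B/G FRET substrate, fluorescence intensity.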

Assay [10] deals with 5-hydroxytryptamine receptor 2A (Homo sapiens) (UniProt P28223). The assay is described as follows: 5-hydroxytryptamine receptor 2A (HTR2A) small molecule antagonists, cell-based qHTS assay (AID 1963586). Also: nearly all actives have a fitted effect of over 45% in size. A digest of the protocol: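 Antagonist-mode intracellular calcium assay: DOI (4 nM) added after 5 min compound pre-incubation at room temperature to dye-loaded HTR2A-CHO cells. Fluorescence followed for 3 min, sampled every second.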

The target in assay [11] is Muscarinic acetylcholine receptor M1 (Homo sapiens) (UniProt P11229). Put plainly: Cholinergic receptor muscarinic 1 (CHRM1) small molecule agonists, cell-based qHTS assay (AID 1963589). Also: nearly all actives have a fitted effect of over 35% in size. A digest of the protocol: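 CHO cells stably expressing human CHRM1 were loaded with calcium dye for 1 h at 37 C, then compound was added in agonist mode. Intracellular calcium fluorescence was followed kinetically at 1 s intervals. Fifteen concentrations were tested in three independent runs.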

A short description of assay [12]: cAMP Responsive Elements (CRE) small molecule agonists, cell-based qHTS assay (AID 1963590). An outline of the steps: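 CRE-bla HEK 293T cells, 2,000/well in DMEM with 10% dialyzed FBS and 25 mM HEPES, pre-incubated 18 h at 37 C, then exposed to compound 3 h at 37 C. Beta-lactamase reporter read with LiveBLAzer B/G FRET substrate after 2 h at room temperature.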

The nature of assay [13]: cAMP Responsive Elements (CRE) small molecule antagonists, cell-based qHTS assay (AID 1963591; active = well fitted inhibition curve with a large enough effect in the signal ratio in the repeat runs, not every such curve was filed as active; the % refers to the signal ratio). A digest of the protocol: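 CRE-bla HEK293T cells plated 18 h, then given compound plus NKH477 at 0.25 uM final for 3 h at 37C. Beta-lactamase reporter read with LiveBLAzer B/G FRET substrate after 2 h at room temperature.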
The target of assay [14] is Beta-2 adrenergic receptor (Homo sapiens) (UniProt P07550). Put plainly: Adrenergic beta2 receptor (ADRB2) small molecule antagonists, cell-based qHTS assay (AID 1963592). Also: series mostly up to about 92 µM; nearly all actives have a fitted effect of over 50% in size. An outline of the steps: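 Cells (CHO, stable ADRB2 overexpression) incubated 18-20hr at 37C; compounds added from DMSO; agonist mix (1nM isoproterenol, 100uM IBMX, 25uM Ro-20-1724) added; 0.5hr RT; d2-cAMP and anti-cAMP-cryptate added; 1hr RT; 665/615 nm read.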

Assay [15] shares this target. The assay is described as follows: Adrenergic beta2 receptor (ADRB2) small molecule agonists, cell-based qHTS assay (AID 1963593).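 Also: CHO cells stably overexpressing human ADRB2.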 An outline of the steps:
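CHO cells stably over-expressing ADRB2 were plated overnight at 37C, then dosed with compounds plus a stimulation mix containing 100uM IBMX and 25uM Ro-20-1724 for 0.5hr at room temperature. cAMP was measured by HTRF competition, 1hr.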

The target of assay [16] is D(2) dopamine receptor (Homo sapiens) (UniProt P14416). Put plainly: Dopamine D2 receptor (DRD2) small molecule agonists, cell-based qHTS assay (AID 1963594). Also: nearly all actives have a fitted effect of over 35% in size. A digest of the protocol:
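cAMP accumulation in DRD2-HEK293 cells measured by HTRF after 1 h detection; compounds added 10 min before NKH477 (200nM […]) forskolin-analogue stimulation, 30 min at room temperature, with Ro20-1724 present at 0.1 mM final.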

The target is the same in assay [17]. The assay is described as follows: Dopamine D2 receptor (DRD2) small molecule antagonists, cell-based qHTS assay (AID 1963595; active = well fitted inhibition curve with a large enough effect in the signal ratio in the repeat runs, with a control signal flat; the % refers to the signal ratio). A digest of the protocol:
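DRD2-HEK293; 0.1 mM Ro20-1724; cpd 10 min RT; NKH477 200 nM + quinpirole 12 nM, 30 min RT; HTRF cAMP (cAMP-d2/anti-cAMP cryptate), 665/620 nm ratio after 1 h.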

For assay [18], the target named is 5-hydroxytryptamine receptor 2A (Homo sapiens) (UniProt P28223). The assay is described as follows: 5-hydroxytryptamine receptor 2A (HTR2A) small molecule agonists, cell-based qHTS assay (AID 1963587). Also: nearly all actives have a fitted effect of over 30% in size. Also: potency is read from the fitted curve at half-maximal effect. An outline of the steps: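 Kinetic calcium-flux fluorescence (2 min, 1 sec intervals) after compound addition in agonist mode. HTR2A-CHO cells were cultured 18 h, then dye-loaded 1 h at 37 C.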

Assay [19] concerns the target Muscarinic acetylcholine receptor M1 (Homo sapiens) (UniProt P11229). The assay is described as follows: Cholinergic receptor muscarinic 1 (CHRM1) small molecule antagonists, cell-based qHTS assay (AID 1963588). Also: nearly all actives have a fitted effect of over 40% in size. A digest of the protocol: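 CHRM1-CHO calcium-flux assay, antagonist mode. Cells were seeded 18 h, dye-loaded 1 h at 37 C and given compound for 5 min at RT, then acetylcholine was added at 50nM. FDSS fluorescence was read 3 min; 15 concentrations, three runs.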

A short description of assay [20]: p53 small molecule agonists, cell-based qHTS assay with human liver microsomes: qHTS cell viability counter screen (AID 1963579). Also: nearly all actives have a fitted effect of over 45% in size. A digest of the protocol: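 In this multiplexed counter screen, the reporter plates were subsequently treated with CellTiter-Glo so that cell viability, reflected by luminescence, could be recorded for p53RE-bla cells dosed 16 h with compounds under microsomal activation (HLM and NADPH).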

Results filed as inconclusive are left out. Activity calls are given as the source filed them. Unless noted, calls follow the shape of the full dose curve.

Sequence of Beta-2 adrenergic receptor (Homo sapiens) (P07550 whole entry, looked up): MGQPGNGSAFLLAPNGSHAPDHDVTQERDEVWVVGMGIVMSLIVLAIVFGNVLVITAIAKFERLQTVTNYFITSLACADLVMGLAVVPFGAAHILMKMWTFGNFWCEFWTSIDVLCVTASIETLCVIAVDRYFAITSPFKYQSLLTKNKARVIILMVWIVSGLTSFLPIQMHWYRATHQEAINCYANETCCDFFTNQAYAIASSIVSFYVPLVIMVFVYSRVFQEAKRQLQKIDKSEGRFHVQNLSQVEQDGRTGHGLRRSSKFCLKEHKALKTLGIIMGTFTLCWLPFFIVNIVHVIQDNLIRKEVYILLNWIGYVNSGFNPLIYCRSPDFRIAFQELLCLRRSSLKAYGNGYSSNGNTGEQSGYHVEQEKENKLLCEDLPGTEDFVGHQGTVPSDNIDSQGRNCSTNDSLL
Sequence of KiSS-1 receptor (Homo sapiens) (Q969F8 whole entry, looked up): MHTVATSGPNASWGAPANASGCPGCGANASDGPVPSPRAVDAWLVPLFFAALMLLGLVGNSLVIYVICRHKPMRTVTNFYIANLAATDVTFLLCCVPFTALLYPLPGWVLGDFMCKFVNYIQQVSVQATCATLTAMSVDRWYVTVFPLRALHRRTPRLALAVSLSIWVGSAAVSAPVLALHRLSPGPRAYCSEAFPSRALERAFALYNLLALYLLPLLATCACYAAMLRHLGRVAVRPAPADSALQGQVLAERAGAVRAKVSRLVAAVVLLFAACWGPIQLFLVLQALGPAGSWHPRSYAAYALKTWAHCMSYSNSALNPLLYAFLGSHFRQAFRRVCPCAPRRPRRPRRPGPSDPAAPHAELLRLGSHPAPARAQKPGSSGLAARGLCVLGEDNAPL
Sequence of Gonadotropin-releasing hormone receptor (Homo sapiens) (P30968 whole entry, looked up): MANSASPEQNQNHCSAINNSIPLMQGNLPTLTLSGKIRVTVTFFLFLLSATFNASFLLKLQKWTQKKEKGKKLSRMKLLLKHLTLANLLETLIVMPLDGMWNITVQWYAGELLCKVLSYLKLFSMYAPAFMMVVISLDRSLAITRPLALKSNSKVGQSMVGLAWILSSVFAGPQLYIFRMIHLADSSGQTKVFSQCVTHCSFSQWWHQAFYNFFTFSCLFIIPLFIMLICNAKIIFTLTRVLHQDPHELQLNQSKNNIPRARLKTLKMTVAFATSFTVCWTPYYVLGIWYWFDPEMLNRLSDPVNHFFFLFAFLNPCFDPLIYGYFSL
Sequence of Muscarinic acetylcholine receptor M1 (Homo sapiens) (P11229 whole entry, looked up): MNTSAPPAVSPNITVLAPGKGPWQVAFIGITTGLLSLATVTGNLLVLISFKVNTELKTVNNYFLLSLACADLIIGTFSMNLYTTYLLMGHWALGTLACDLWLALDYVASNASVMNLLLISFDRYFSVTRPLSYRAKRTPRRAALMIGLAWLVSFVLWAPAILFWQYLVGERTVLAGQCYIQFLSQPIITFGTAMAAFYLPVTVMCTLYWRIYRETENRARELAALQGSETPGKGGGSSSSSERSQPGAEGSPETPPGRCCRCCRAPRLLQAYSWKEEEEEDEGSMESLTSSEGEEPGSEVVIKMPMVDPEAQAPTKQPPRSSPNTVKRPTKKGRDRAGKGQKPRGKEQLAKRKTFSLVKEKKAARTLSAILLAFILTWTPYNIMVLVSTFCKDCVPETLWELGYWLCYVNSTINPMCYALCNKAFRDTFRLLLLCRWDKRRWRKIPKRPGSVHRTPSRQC
Sequence of 5-hydroxytryptamine receptor 2A (Homo sapiens) (P28223 whole entry, looked up): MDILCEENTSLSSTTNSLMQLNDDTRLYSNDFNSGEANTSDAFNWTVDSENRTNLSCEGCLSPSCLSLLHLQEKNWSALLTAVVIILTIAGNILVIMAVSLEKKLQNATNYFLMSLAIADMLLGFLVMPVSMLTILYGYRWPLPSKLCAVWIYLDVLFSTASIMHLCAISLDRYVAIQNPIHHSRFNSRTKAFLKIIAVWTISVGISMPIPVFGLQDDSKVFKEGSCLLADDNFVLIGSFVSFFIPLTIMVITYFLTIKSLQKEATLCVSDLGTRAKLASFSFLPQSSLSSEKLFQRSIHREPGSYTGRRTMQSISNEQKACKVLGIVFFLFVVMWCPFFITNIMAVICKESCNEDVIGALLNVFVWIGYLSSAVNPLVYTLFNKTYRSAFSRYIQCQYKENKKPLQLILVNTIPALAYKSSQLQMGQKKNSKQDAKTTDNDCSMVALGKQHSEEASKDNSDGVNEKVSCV
Sequence of D(2) dopamine receptor (Homo sapiens) (P14416 whole entry, looked up): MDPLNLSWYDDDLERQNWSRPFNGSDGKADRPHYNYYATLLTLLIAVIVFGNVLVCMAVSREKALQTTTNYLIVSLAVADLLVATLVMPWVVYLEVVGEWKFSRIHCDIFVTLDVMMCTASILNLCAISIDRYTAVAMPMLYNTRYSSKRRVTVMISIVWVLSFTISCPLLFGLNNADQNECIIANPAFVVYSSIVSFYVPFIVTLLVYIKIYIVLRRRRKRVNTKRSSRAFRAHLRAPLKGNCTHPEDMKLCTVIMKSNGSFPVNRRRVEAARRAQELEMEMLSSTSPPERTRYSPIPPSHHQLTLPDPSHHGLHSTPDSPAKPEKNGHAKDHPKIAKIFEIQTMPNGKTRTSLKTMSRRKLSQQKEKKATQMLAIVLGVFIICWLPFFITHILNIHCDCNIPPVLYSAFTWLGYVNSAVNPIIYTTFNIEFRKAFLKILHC

Turning to `O=C1OC(=O)c2cc(-c3ccc4c(c3)C(=O)OC4=O)ccc21`, the Potency in [1] was 48.6 µM (active). The Potency result in assay [2], in assay [3], in assay [4], in [5], in [6] and in assay [7] was “inactive” each time. The Potency entry in [8], in assay [9], in assay [10], in [11], in assay [12] and in assay [13] was “inactive” throughout. Further, the Potency result in assay [14], in assay [15], in assay [16] and in assay [17] was “inactive” in each case.

As to `CC(O)(c1ccc(Cl)cc1)c1ccc(Cl)cc1`, the Potency entry in assay [1], in [2], in assay [3], in [4], in assay [5] and in assay [6] was “inactive” in each case. Also, the Potency result in assay [8], in [9], in [19], in assay [11] and in assay [16] was “inactive” in each case. The Potency in [18] was 49 µM (active).

For `NC(=O)c1nc(-c2cccc(-c3cc(F)ccc3OCC(F)(F)C(F)(F)F)c2)n[nH]1`, the Potency entry in assay [1], in assay [2], in assay [3], in assay [4], in assay [5] and in [6] was “inactive” in each case. Also, the Potency result in assay [20], in assay [10], in [18], in assay [19], in assay [11] and in assay [14] was “inactive” in each case. In addition, the Potency result in [16] and in [17] was “inactive” throughout.

Turning to `CCCC(=O)O[C@]1(C(=O)CCl)[C@@H](C)C[C@H]2[C@@H]3CCC4=CC(=O)C=C[C@]4(C)[C@@]3(F)C(=O)C[C@@]21C`, the Potency entry in assay [1], in [2], in assay [3], in [4], in assay [5] and in assay [6] was “inactive” in each case. For the same molecule, the Potency entry in assay [20], in [9], in assay [10], in [18], in assay [19] and in [11] was “inactive” throughout. Besides, the Potency result in assay [14] and in [17] was “inactive” in each case.

In the case of `CC1=C(/C=C/C(C)=C/C=C/C(C)=C\C=O)C(C)(C)CCC1`, in assay [1], the Potency was 64.9 µM (active). Besides, the Potency result in [2], in assay [3], in [4], in [5], in [6] and in assay [8] was “inactive” each time. The Potency entry in [10], in [18], in assay [19], in assay [11], in assay [14] and in assay [16] was “inactive” throughout. Further, in [17], the Potency result is “inactive”.

With `CCCCCCCCS(=O)C(C)Cc1ccc2c(c1)OCO2` (stereo not drawn), the Potency result in assay [1], in assay [2], in assay [3], in assay [4], in assay [5] and in assay [6] was “inactive” in each case. Further, the Potency result in assay [20], in assay [18], in assay [19], in assay [11], in assay [14] and in assay [15] was “inactive” in each case. Further, the Potency entry in [16] and in assay [17] was “inactive” each time.

For `COc1ccc(-c2cc(=S)ss2)cc1`, the Potency in assay [1] was 33.5 µM (active). Also, the Potency entry in assay [2], in assay [3], in assay [4], in assay [5], in [6] and in assay [20] was “inactive” throughout. Moreover, the Potency entry in assay [8], in assay [18], in assay [19], in assay [11], in assay [12] and in assay [13] was “inactive” throughout. The Potency result in [14], in assay [15], in assay [16] and in assay [17] was “inactive” throughout.

As to `CC(=O)OC(OC(C)=O)c1ccc([N+](=O)[O-])o1`, the Potency in [1] was 24.8 µM (active). For the same molecule, the Potency result in [2], in assay [3], in assay [4], in [5], in assay [6] and in [18] was “inactive” throughout. Besides, the Potency entry in assay [19], in assay [11], in assay [16] and in assay [17] was “inactive” each time.
